# Tgondii IFNg – blocks Toxoplasma gondii growth in the presence of IFN-gamma | Toxoplasma gondii growth in IFN-gamma-treated host cells; hits give low values | AID 1259416 | activity change, negative = inhibition, % (test concentration not listed) | hit rate 3.8% among 69,000; in the data active = activity change below about -70%, passing the limit was not always enough;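 note: host cells are HeLa cells infected with Toxoplasma gondii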
# Numbers stand for hits; 0 = inactive; ! = not active in a repeat. This is one part of a sample in which hits are shown more often than they occur.
SMILES,Tgondii IFNg
Cc1nc(C)c(C(=O)Nc2ccc3c(c2)CN(Cc2ccccc2)C3)o1,0
Cc1nc(CCNC(=O)C2CCN(S(=O)(=O)c3cccc(Cl)c3C)CC2)cs1,0
Cc1ccccc1-c1ncc(CN2CCC3(CC2)C(=O)NCCCN3C)cn1,0
Cc1noc(C)c1NC(=O)N1C[C@@H](O)COC[C@H]2O[C@H](CC(=O)N[C@H]3CCN(Cc4ccccc4)C3)CC[C@@H]21,0
CCCCC(SC1=Nc2ccccc2C2=NC(Cc3c[nH]c4ccccc34)C(=O)N12)C(=O)OCC (centres undefined),0
COc1cccc(C(NC(=O)c2cccnc2C)c2nccn2C)c1OC (centres undefined),0
CCOc1ccc(NC(=O)Cn2ncc3c(N(CC)CC)ncnc32)cc1,0
Cc1ccc2c(O)c(-c3ccccc3)c(=O)[nH]c2c1,0
COc1ccccc1C1(O)CCN(CCCn2c3ccccc3c3ccccc32)CC1,-77!
O=C1CC2(CCN(C(=O)NCc3ccc(F)cc3)CC2)Oc2ccccc21,0
Cc1ccc(C2(O)C(=O)N(Cc3nc(-c4ccccc4)oc3C)c3ccccc32)cc1 (centres undefined),0
O=C(CCC1N=C2c3ccccc3N=C(SCc3ccccc3F)N2C1=O)NCc1ccc(F)cc1 (centres undefined),0
CC1(C)CCC(c2ccc(Cl)cc2)=C(CN2CCN(c3ccc(C(=O)NS(=O)(=O)c4ccc(N[C@H](CCN5CCOCC5)CSc5ccccc5)c(S(=O)(=O)C(F)(F)F)c4)cc3)CC2)C1,-72
CC(C)N(C(=O)NC(=O)c1csnn1)C(C)C,0
CC12C(=O)OC(=O)C1(C)C1CCC2O1 (centres undefined),-86
C=CCN1C(=O)COC2(CCN(Cc3cnn(C)c3)CC2)C1C (centres undefined),-78
CN1CCN(C2=Cc3ccccc3Oc3ccc(Cl)cc32)CC1,0
O/N=C/c1cc[n+](COC[n+]2ccc(/C=N/O)cc2)cc1,0
Cc1ccc(-c2nc(CN(C)S(=O)(=O)c3ccc(C)c(C)c3)c(C)o2)cc1,0
COc1ccc(-c2nc(CN(c3cccc(OC)c3)S(=O)(=O)c3ccccc3)c(C)o2)cc1,0
NC(=S)c1cc(-c2ccccc2)c(C(F)(F)F)s1,-93.5
Cc1cc(SCC(=O)Nc2ccccc2)nc(SCc2ccc(Cl)cc2)n1,0
CC(=O)NCc1ccc([C@H]2CN(S(=O)(=O)c3ccc(F)cc3)C[C@@H]2C(=O)N(C)C)cc1,0
N#Cc1nc(-c2ccc(C(F)(F)F)cc2)oc1N,-96
O=c1cc(CCc2cccc(Cl)c2)nc2c(CN3CCNCC3)c[nH]n12,0
SMILES,Tgondii IFNg
CN1[C@@H]2CN(C(=O)Nc3cc(F)ccc3F)c3ccccc3[C@@H]2[C@@H]1CO,0
Cc1ccc(-c2cn[nH]c2C2CCCN(C(=O)c3ccc[nH]3)C2)cc1 (centres undefined),-91.9
Cc1n[nH]c(C)c1CCNC(=O)c1cccc(NCc2cccnc2)c1C,0
O=S(=O)(c1cc(Cl)sc1Cl)N1C=CC(C(F)(F)F)=NCC1,0
Cc1nc(-c2ccc(F)cc2)sc1CCNC(=O)c1ccc(Br)cc1,-81
CN1C(=O)c2cc(NC(=O)Cc3cccs3)ccc2OC[C@H]2O[C@H](CC(=O)NCc3ccc(-c4ccccc4)cc3)CC[C@@H]21,-85
O=C(C1CC1)N1CCc2cc(-c3csc(C4CC4)n3)ccc21,-112.5
COc1ccc(Cl)cc1C(=O)NCCc1ccc(C(=O)O)cc1,0
O=C(c1ccco1)N1CCCC2(CC(Oc3cccnc3)CO2)C1 (centres undefined),0
CCc1ccccc1NC(=O)Cn1c(=O)ccc2cc(S(=O)(=O)N3CCCC3)ccc21,0
Cc1cc(C(=O)Oc2ccc(Cl)cc2)no1,0
COc1cc(CO)c(-c2c[nH][nH]c2=O)cc1OC,0
COc1ccc(NC(=S)NCCSc2ccc(Cl)cc2)cc1,0
Cc1cc2cc(NC(=O)CNC(=O)c3nc4ncccn4n3)cc(Cl)c2o1,0
O=C1NCN(c2ccccc2)C12CCN(CCCC(c1ccc(F)cc1)c1ccc(F)cc1)CC2,-81
Oc1cc(-c2cccc3c2Sc2ccccc2S3)cc2c1OCCNC2,0
COc1ccc(C)cc1NC(=O)Cn1ncc2c(N3CCN(c4ccccn4)CC3)ncnc21,0
Clc1ccc(CCC(Cn2ccnc2)Sc2c(Cl)cccc2Cl)cc1 (centres undefined),-86
O=C(NCCc1nc(-c2ccc(Cl)cc2)n[nH]1)C1(c2ccccc2)CCCCC1,0
CCOC(=O)C1CCCN(c2nc(-c3ccc(Cl)cc3)nc3ccccc23)C1 (centres undefined),0
Cc1ccc(CN2CCc3nc(NC(C)C)nc(C)c3C2)s1,0
COC(=O)c1cn([C@H]2C[C@@H](C(=O)NCc3ccc(OC)cc3)N(C3CCCC3)C2)nn1,0
CCC(=O)Nc1cccc(C(=O)N2CCC[C@H]2CO)c1,0

# Compound activity from PubChem.
